Results taken from PubChem BioAssay.

System: Rat fibroblasts (CREF)
Test: inhibition of PEG-3 promoter-driven reporter – cell-based, HeLa, luciferase, CREF/GAPDH counter-screen panel, dose response (AID 624167)
Conditions: CREF/GAPDH counter-screens; run 1, dose range 1, at 100 µM (top of the series)

Structure (SMILES) | inhibition
O=C(Nc1ccc([N+](=O)[O-])cc1)C(=O)Nc1cccc(C(=O)O)c1 | 97.5%
C=CCn1c(COc2ccccc2)nnc1SC(C)C(=O)N/N=C/c1cc(Cl)ccc1O (stereo not given) | 37.9%
CCC(=O)NC(c1ccc(C)cc1)c1ccc2cccnc2c1O (stereo not given) | 16.7%
C/C(=N\NC(=O)c1c(C)nc2ccccn12)c1ccc(O)cc1O | 49.2%
O=C(/C=C/Nc1ccccc1Br)c1ccccn1 | 97.6%
O=C(N/N=C\c1c(O)ccc2ccccc12)c1cncc(Br)c1 | 78.3%
COc1ccc(C(NC(C)=O)c2ccc3cccnc3c2O)c(OC)c1 (stereo not given) | -4.86%
COc1ccccc1C(=O)Nc1nc2ccccc2s1 | 100%
Cc1cc(C)c2nc(NNC(=O)c3ccc(S(=O)(=O)N4CC(C)CC(C)C4)cc3)sc2c1 (stereo not given) | 92.9%
O=C(CCSc1nc2ccccc2s1)N/N=C/c1c(O)ccc2ccccc12 | 40.6%
Cc1cc(NC(c2ccc(Cl)cc2)c2ccc3cccnc3c2O)no1 (stereo not given) | 37.2%
COc1ccc(C(=O)O/N=C(\N)c2ccccn2)cc1 | 98.2%
CCCC(=O)NC(c1ccc(N(C)C)cc1)c1ccc2cccnc2c1O (stereo not given) | 42.3%
O=C(N/N=C\c1c(O)ccc2ccccc12)c1ccc(Cn2cccn2)o1 | 51.2%
Nc1nonc1-n1nnc(C(=O)N/N=C/c2cc(Br)ccc2O)c1CNc1ccccc1 | 54.5%

System: Rat fibroblasts (CREF)
Test: as above
Conditions: CREF/GAPDH counter-screens; run 2, dose range 1, at 100 µM (top of the series)

Structure (SMILES) | inhibition
O=C(Nc1ccc([N+](=O)[O-])cc1)C(=O)Nc1cccc(C(=O)O)c1 | 96.8%
C=CCn1c(COc2ccccc2)nnc1SC(C)C(=O)N/N=C/c1cc(Cl)ccc1O (stereo not given) | 43.9%
CCC(=O)NC(c1ccc(C)cc1)c1ccc2cccnc2c1O (stereo not given) | 31.4%
C/C(=N\NC(=O)c1c(C)nc2ccccn12)c1ccc(O)cc1O | 56.5%
O=C(/C=C/Nc1ccccc1Br)c1ccccn1 | 98.9%
O=C(N/N=C\c1c(O)ccc2ccccc12)c1cncc(Br)c1 | 79.5%
COc1ccc(C(NC(C)=O)c2ccc3cccnc3c2O)c(OC)c1 (stereo not given) | 50.2%
COc1ccccc1C(=O)Nc1nc2ccccc2s1 | 99.5%
Cc1cc(C)c2nc(NNC(=O)c3ccc(S(=O)(=O)N4CC(C)CC(C)C4)cc3)sc2c1 (stereo not given) | 95.6%
O=C(CCSc1nc2ccccc2s1)N/N=C/c1c(O)ccc2ccccc12 | 38%
Cc1cc(NC(c2ccc(Cl)cc2)c2ccc3cccnc3c2O)no1 (stereo not given) | 44.8%
COc1ccc(C(=O)O/N=C(\N)c2ccccn2)cc1 | 99.2%
CCCC(=O)NC(c1ccc(N(C)C)cc1)c1ccc2cccnc2c1O (stereo not given) | 43.5%
O=C(N/N=C\c1c(O)ccc2ccccc12)c1ccc(Cn2cccn2)o1 | 41.5%
Nc1nonc1-n1nnc(C(=O)N/N=C/c2cc(Br)ccc2O)c1CNc1ccccc1 | 59.3%
